Source: PubChem BioAssay
Sampled rows, rich in hits. Any-hit rate of the full collection: about 3%.
HEK293 cAMP cs: parental HEK293 cAMP activation (counter-screen) | parental HEK293 CNG cAMP sensor, membrane potential fluorescence | Potency, µM (series often up to 57.1 µM), inactives show top-dose activation, actives largely listed as activators | actives 2.5% (n = 73,000) | AID 938; further: potency means the concentration at half of the fitted maximal effect; % of control where 0% means no effect; nearly all actives have a fitted effect of over 55% in size
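Parental HEK 293 cells stably expressing a cAMP-gated CNG channel were loaded with membrane potential dye containing 100 uM RO 20-1724 for 60 min. Compound added for 30 min; depolarization read as fluorescence intensity at 590 nm.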
GFP derepression: derepresses silenced GFP locus in mouse C127i cells; mouse C127i GFP locus derepression, cytometry, 30 h; Potency, µM (series often up to 46.1 µM), for inactives: top-dose GFP derepression (activation); actives 0.09% (n = 68,000); AID 597; further: % of control where 0% means no effect
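Murine C127i mammary cells carrying a silenced, stably integrated CMV-driven GFP reporter were treated with compound for 30 hours at 37 C. After PBS washes, GFP-positive cells were counted by laser-scanning microplate cytometry.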
UbGFP stabilizer: proteasome inhibitors stabilizing ubiquitin-GFP reporter. Ubiquitin-GFP reporter cells, proteasome inhibition, GFP fluorescence; response scale: untreated = 0%, 10 µM MG-132 = 100%. Potency, µM (titrated, usually from 45.9 µM), for the others: at the highest dose activation (GFP accumulation), most hits filed as activators. 67,000 tested, under 10 active. AID 526; active means well fitted activation curve with a large enough effect, not every such curve was filed as active; inconclusive means small, poorly fitted or top-dose-only effect, or another doubt; inactive means no such curve, though single readings can be large or run the other way; further: potency means the concentration at half of the fitted maximal effect
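GFP accumulation read-out: laser plate cytometry counting ubiquitin(G76V)-GFP-expressing U2OS cells after 4 hr compound exposure at 37 °C. Titrations spanned 46 uM to 2.9 nM; 0% = basal, 100% = 10 uM MG-132; concentration-response curves fitted.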
HBB splicing: hemoglobin beta splicing modulation; HBB splicing reporter cell assay, activation; EGFP reporter with mutant IVS2-654 intron; response scale: normalised to 500 nM splice-correcting PNA; Potency, µM (highest dose often 46.1 µM), inactives show at the highest dose activation, hits mostly activators; actives 0.06% (n = 65,000); further: potency means the concentration at half of the fitted maximal effect; 0% is about no effect
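HeLa cells stably expressing EGFP interrupted by mutant beta-globin intron 2 (IVS2-654), 500/well in 2% FCS. Treated with compound for 2 days at 37C. Splicing correction scored as total well GFP intensity (488 nm excitation, 500-520 nm emission); 500 nM antisense PNA served as control.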
TSHR agonist: activates the human thyroid stimulating hormone receptor; HEK293-CNG-TSHR cells (CNG channel as cAMP sensor), membrane potential dye, cAMP; Potency, µM (titrated, usually from 57.1 µM), without a hit: at the highest dose activation, actives largely listed as activators; P16473; AID 926; actives 0.48% (n = 73,000); active means well fitted activation curve with a large enough effect in the main read-out, with a control signal flat, not every such curve was filed as active; inconclusive means small, poorly fitted or top-dose-only effect, or a change in a side signal; inactive means no such curve, though single readings can be large or run the other way; % of control where 0% means no effect;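 further: the control signal comes from parental cells without the receptor; potency means the concentration at half of the fitted maximal effect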
Target sequence (P16473 whole entry, looked up): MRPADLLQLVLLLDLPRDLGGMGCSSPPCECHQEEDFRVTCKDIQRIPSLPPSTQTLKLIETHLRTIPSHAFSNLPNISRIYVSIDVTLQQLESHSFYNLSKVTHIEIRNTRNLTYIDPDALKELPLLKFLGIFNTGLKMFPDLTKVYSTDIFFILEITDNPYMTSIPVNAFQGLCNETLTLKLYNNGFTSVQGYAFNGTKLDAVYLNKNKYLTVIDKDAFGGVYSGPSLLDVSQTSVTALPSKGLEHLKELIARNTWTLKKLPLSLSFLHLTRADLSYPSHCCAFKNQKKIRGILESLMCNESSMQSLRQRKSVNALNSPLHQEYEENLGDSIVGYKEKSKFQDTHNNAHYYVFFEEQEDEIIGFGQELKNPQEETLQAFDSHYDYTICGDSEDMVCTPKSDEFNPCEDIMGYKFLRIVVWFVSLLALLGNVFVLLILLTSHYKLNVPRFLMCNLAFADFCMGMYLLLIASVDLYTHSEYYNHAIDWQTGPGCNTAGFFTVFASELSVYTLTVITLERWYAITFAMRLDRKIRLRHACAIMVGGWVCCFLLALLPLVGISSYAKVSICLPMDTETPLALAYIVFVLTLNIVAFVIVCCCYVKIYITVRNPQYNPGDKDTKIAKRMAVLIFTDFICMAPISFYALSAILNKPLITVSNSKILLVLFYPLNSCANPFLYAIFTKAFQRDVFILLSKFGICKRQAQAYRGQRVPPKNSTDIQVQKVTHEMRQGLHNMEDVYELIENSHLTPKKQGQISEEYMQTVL
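cAMP rise detected as CNG-channel membrane depolarization by fluorescent dye (emission 590 nm), 30 min after compound, following 60 min dye loading containing 100 uM RO 20-1724 at room temperature. Cells: TSHR/CNG HEK 293, with parental CNG HEK 293 as control.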
Active calls of the source: *; ? = inconclusive; / = not tested or not shown; [ ] = another dose, or the depositor's remark. Unless noted, the call rests on the fitted dose curve; in most records, active means well fitted curve in the direction sought with a large enough effect; inconclusive means small, poorly fitted or top-dose-only effect, or another doubt; inactive means no such curve, though single readings can be large; an effect the other way counts as inactive or inconclusive.

SMILES | HEK293 cAMP cs | GFP derepression | UbGFP stabilizer | HBB splicing | TSHR agonist
Cc1ccc(C(=O)CSc2nnc(COc3cccc(C)c3)o2)cc1 | ? | 3% | 7% | / | ?
COc1ccc(CNc2cc(-c3ccccc3CN(C)C)ncn2)c(OC)c1 | 30% | -2%[9.22 µM] | -4% | 0% | 22%
COCCn1c(SCC(=O)N2CCC(C)CC2)nc2ccccc2c1=O | 20µM* | -1% | 7% | 0%[57.5 µM] | ?
Cc1ccc(Cn2c(SCC(C)C)nc3c2c(=O)n(C)c(=O)n3C)cc1 | 25µM* | 1% | 0% | 0%[57.5 µM] | ?
Nn1c(SCC(=O)NC2CCCCC2)nnc1-c1ccccc1 | 7% | 1% | 1% | / | -1%
COCC#Cc1ccc(C2C(C)CCC3C(=O)N4C(CCC(C)C4c4ccc(C#CCOC)cc4)C(=O)N32)cc1 (stereo not given) | -2%[11.4 µM] | / | / | 2%[9.22 µM] | 6%[11.4 µM]
Cc1ccc(C)c(-n2c(SCC(=O)Nc3nonc3C)nnc2-c2ccoc2C)c1 | 25µM* | -3% | -4% | 0%[57.5 µM] | ?
O=C(Nc1ccccn1)c1c(O)c2cccc3c2n(c1=O)CCC3 | 5% | 0% | -1% | 2%[57.5 µM] | 5%
CC(=O)[C@@]1(O)CC[C@@H]2[C@@H]3CCC4=CC(=O)CC[C@@]4(C)[C@H]3CC[C@]21C | 1% | -3% | 2% | 0% | -14%
COc1ccc(N2CCN(c3oc(COc4ccc(Cl)cc4)nc3C#N)CC2)cc1 | / | 16%[20.6 µM] | / | / | /
CCCn1c(SCC(=O)Nc2nnc(CC)s2)nc2c1c(=O)n(C)c(=O)n2C | 8% | 0% | -1% | 0%[57.5 µM] | 4%
COc1ccc(-c2nc3cnc(N4CCNCC4)nc3n(Cc3cccs3)c2=O)cc1 | -12% | 8%[9.22 µM] | 2% | -4% | 1%
O=C1c2ccccc2C(Cc2ccncc2)(Cc2ccncc2)c2ccccc21 | 3.2µM* | 0% | 4% | / | ?
COc1cccc(Cn2c(=O)c(-c3ccc(Cl)cc3)nc3cncnc32)c1 | 15% | 8%[9.22 µM] | 6% | 1% | -10%
CCN(CC)S(=O)(=O)c1cccc(-c2nnc(SCCOc3ccccc3)o2)c1 | 7.9µM* | 0% | 7% | -2% | ?
Cc1cc2c(c(=O)o1)[C@H](O)[C@H]1O[C@@H]1C2=O | -5%[11.4 µM] | / | / | 2%[9.22 µM] | 0%[11.4 µM]
O=C(Nc1ccccc1N1CCCCC1)c1cccs1 | 25µM* | 2% | 7% | 0% | ?
COc1ccc(N(C(=O)c2ccco2)C(C(=O)NC2CCCC2)c2ccc(N(C)C)cc2)cc1OC (stereo not given) | 20% | -3% | -7% | 0%[57.5 µM] | 7%
CC1=C(/C=C\C(=O)O)C(C)(C)CCC1 | 6%[11.4 µM] | -2%[9.22 µM] | -4%[9.17 µM] | 3%[9.22 µM] | 3%[11.4 µM]
CCCC(c1nnnn1C1CCCCC1)N1CCN(C2CCCC2)CC1 (stereo not given) | 16µM* | 4% | 0% | / | ?
CCOC(=O)c1ccccc1NC(=O)CSc1nnnn1C1CCCCC1 | 32µM* | 0% | 0% | -1% | ?
CC(C)NC(=O)c1ccccc1-c1nc(-c2ccccc2Cl)no1 | ? | 6% | 0% | 3%[1.84 µM] | ?
Cc1ccc(C(=O)N2CCCC(c3nc4c(nnn4Cc4ccccc4)c(=O)[nH]3)C2)cc1 (stereo not given) | 25µM* | 3% | -3% | 0%[57.5 µM] | ?
COc1ccc(-c2cc(C(F)(F)F)n3ncc(C(=O)NCC4CCCO4)c3n2)cc1 (stereo not given) | 10µM* | -2% | -4% | 3% | ?
Cc1ccccc1-c1nnc(SCC(=O)NC2CCCCC2)o1 | 32µM* | -2% | -2% | 2% | ?
SMILES | HEK293 cAMP cs | GFP derepression | UbGFP stabilizer | HBB splicing | TSHR agonist
Fc1ccccc1COc1cccc(/C=N/n2cnnc2)c1 | 32µM* | -2% | -9% | -4% | ?
CCCCCCC#CC1C=CC(Oc2ccc(C=O)cc2)C(CO)O1 (stereo not given) | 1%[11.4 µM] | / | / | 1%[9.22 µM] | 4%[11.4 µM]
N=C(C[C@@H](O)COc1ccccc1-c1ccccc1)N1CCCCC1 | 32µM* | 0% | -1% | / | ?
CCCCn1c(NC(=O)CC)c(C#N)c2nc3ccccc3nc21 | 25µM* | -3% | 12% | 0% | ?
CCN1C(C)=C(C(=O)OC)C(c2ccccc2)N2C(=O)[C@](O)(C(=O)OC)CC(C#N)=C12 (stereo not given in full) | -5%[11.4 µM] | / | / | 1%[9.22 µM] | -2%[11.4 µM]
CCOc1ccc(Br)cc1/C=N/O | 4µM* | -3% | 5%[9.17 µM] | 3%[0.0738 µM] | ?
c1ccc2c(c1)CCCN2Cc1nnnn1CC1CCCO1 (stereo not given) | ? | -1% | 1% | -2% | ?
O=C(N/N=C1/C[C@@H](O)[C@@H](O)[C@@H]2[C@@H]3C(=O)N(Cc4ccccc4)C(=O)[C@H]3CC[C@H]12)OCc1ccccc1 | 0%[11.4 µM] | / | / | 5%[9.22 µM] | -3%[11.4 µM]
C=CCOC(=O)C(C(C)=O)C(NC(=O)OC)c1ccc2ccccc2c1 (stereo not given) | 3%[11.4 µM] | / | / | 1%[9.22 µM] | /
COc1cccc(N(C(=O)c2cccs2)c2nc3ccccc3s2)c1 | 13µM* | 2% | 5% | 0% | ?
COCCn1c(=O)c(-c2cccc(C#N)c2)nc2cnc(Nc3ccccc3)nc21 | 0.25µM* | 0%[9.22 µM] | ? | 11% | ?
CC(C)CCSc1nc2c(c(=O)[nH]c(=O)n2C)n1CCc1ccccc1 | 10µM* | 0% | / | 0%[0.369 µM] | ?
N#Cc1ccc(NC(=O)c2cc3cc4c5c(c3oc2=N)CCCN5CCC4)cc1 | 9% | 10µM* | 15% | 0% | -9%
CCc1c(O)nc(SCc2ccccc2)n(C(C)CC)c1=O (stereo not given) | 25µM* | 0% | -3% | -2% | ?
N#Cc1cccc(-c2nccc(-n3ccnc3)n2)c1 | -14% | 0%[9.22 µM] | -8% | -1% | -10%
Cc1ccc(S(=O)(=O)O[C@H]2C[C@@H](C(C)(C)C)CC[C@@H]2c2ccccc2)cc1 | -3%[11.4 µM] | 9%[9.22 µM] | -5%[9.17 µM] | 1%[9.22 µM] | 0%[11.4 µM]
Cc1ccc(-c2nn(-c3ccccc3)cc2C2SCC(=O)N2Cc2ccccc2)o1 (stereo not given) | 13% | / | 3% | -1% | 25µM*
Cc1cccc(CNc2ncnc3ccc(-c4ccoc4)cc23)c1 | 32µM* | -3%[9.22 µM] | 1% | 3% | ?
N#Cc1ccccc1NC(=O)c1ccc(-c2ccccc2Cl)o1 | 25µM* | 2% | -2% | -1% | ?
N#Cc1nc(COc2ccc(Br)cc2)oc1N1CCCCCC1 | 25µM* | 2% | 6% | 0% | ?
Cc1sc2ncnc(-n3cnc4ccccc43)c2c1C | -5% | 0% | 1% | -3% | -3%
